# Assay results as given in paper PMC7862700, “An all-to-all approach to the identification of sequence-specific readers for epigenetic DNA modifications on cytosine”.
# Tests used:
# Assay in all cases: DAPPL (digital affinity profiling via proximity ligation, sequencing); 10 mM Tris-HCl pH 7.5, 50 mM NaCl, 1 mM DTT, 4% glycerol, room temperature, 30 min; GST-TFs on glutathione beads, 16-mer random dsDNA library, 0.1% formaldehyde crosslink after washing; high values mean tight binding
# FEV = target: T1, FEV (Homo sapiens, UniProt Q99581 1-238); settings: protein: recombinant; tags: N-terminal GST; dsDNA, one strand shown
# T1 sequence: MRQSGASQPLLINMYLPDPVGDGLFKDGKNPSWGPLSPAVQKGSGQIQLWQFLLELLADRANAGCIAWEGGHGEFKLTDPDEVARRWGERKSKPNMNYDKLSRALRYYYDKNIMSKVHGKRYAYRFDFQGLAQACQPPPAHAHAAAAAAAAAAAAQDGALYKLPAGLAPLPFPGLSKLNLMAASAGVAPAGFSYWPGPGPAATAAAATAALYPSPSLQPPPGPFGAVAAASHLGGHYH
# Outline: (§1)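 Sequencing on an Illumina NextSeq500 followed washing, crosslinking with 0.1% formaldehyde, proximity ligation (BsaI/T4 ligase, 1 h, 37 °C) and PCR amplification of pools that had been incubated for 30 min at room temperature with 200 nmole of a random double-stranded 16-mer DNA library in Tris/NaCl/DTT/glycerol buffer. Each pool held DNA-barcoded human transcription factors, expressed in yeast as GST fusions and captured on glutathione beads, plus a tag-only sample. Binding signal is a hexamer's read frequency for a factor divided by its frequency in the tag-only sample.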
# ETV5 = ETV5 (Homo sapiens, UniProt P41161 1-510); settings: protein: recombinant; tags: N-terminal GST; dsDNA, one strand shown
# ETV5, sequence (P41161 whole entry): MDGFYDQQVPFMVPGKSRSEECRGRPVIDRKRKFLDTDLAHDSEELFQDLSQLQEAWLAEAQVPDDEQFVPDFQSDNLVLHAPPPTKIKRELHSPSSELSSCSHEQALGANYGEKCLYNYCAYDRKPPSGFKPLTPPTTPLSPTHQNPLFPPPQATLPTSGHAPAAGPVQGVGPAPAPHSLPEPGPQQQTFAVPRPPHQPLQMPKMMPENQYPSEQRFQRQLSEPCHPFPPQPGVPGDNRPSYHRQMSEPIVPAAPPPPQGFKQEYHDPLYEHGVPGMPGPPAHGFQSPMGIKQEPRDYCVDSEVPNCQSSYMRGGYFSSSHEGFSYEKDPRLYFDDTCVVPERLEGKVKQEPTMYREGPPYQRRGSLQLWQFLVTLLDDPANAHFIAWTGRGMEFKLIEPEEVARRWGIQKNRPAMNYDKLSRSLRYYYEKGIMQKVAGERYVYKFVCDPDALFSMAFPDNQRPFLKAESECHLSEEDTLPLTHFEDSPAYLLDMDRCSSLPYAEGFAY
# Outline: as §1
# HSF1 = HSF1 (Homo sapiens, UniProt Q00613 1-529); settings: protein: recombinant; tags: N-terminal GST; chain copies: 3; dsDNA, one strand shown
# HSF1, sequence (Q00613 whole entry): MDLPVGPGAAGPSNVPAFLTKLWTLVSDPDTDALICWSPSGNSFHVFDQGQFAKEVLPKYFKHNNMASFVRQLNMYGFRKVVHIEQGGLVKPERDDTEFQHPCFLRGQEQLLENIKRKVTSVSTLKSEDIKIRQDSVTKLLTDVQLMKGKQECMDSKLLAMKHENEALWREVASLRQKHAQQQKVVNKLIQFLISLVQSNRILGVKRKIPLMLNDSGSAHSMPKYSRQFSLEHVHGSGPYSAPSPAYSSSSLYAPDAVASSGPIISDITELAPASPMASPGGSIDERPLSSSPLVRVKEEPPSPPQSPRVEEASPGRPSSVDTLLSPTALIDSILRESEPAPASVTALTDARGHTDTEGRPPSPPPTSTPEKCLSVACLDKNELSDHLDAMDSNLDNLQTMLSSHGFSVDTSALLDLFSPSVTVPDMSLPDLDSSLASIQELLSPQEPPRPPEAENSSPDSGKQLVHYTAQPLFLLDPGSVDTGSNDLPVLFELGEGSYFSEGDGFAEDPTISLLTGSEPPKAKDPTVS
# Outline: as §1
# SPIC = target: T2, SPIC (Homo sapiens, UniProt Q8N5J4 1-248); settings: protein: recombinant; tags: N-terminal GST; dsDNA, one strand shown
# T2 sequence: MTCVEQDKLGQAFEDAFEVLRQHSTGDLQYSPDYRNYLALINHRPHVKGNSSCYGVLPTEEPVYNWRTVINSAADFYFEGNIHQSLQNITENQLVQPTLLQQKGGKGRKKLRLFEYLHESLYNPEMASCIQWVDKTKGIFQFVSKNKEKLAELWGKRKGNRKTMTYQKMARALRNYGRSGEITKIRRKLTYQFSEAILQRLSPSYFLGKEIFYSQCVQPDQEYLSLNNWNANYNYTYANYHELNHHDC
# Outline: as §1
# ELF4 = ELF4 (Homo sapiens, UniProt Q99607 1-663); settings: protein: recombinant; tags: N-terminal GST; dsDNA, one strand shown
# ELF4, sequence (Q99607 whole entry): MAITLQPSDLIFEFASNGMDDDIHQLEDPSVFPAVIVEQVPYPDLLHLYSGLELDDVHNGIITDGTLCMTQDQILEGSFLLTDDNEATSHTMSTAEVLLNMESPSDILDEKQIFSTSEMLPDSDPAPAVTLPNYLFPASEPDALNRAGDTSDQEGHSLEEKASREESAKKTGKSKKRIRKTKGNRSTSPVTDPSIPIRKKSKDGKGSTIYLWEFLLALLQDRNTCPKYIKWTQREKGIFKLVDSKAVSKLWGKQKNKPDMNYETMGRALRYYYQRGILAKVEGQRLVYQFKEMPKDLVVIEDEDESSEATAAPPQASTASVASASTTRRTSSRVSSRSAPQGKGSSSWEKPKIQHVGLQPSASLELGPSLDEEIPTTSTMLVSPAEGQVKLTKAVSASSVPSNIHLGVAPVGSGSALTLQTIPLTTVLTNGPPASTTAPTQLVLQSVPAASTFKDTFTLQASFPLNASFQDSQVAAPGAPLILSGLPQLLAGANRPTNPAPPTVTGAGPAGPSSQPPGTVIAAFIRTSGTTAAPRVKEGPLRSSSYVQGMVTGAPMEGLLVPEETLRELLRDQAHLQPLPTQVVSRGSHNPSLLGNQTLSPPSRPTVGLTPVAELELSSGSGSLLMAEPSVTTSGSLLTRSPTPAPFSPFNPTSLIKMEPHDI
# Outline: as §1
# ELK4 = target: T3, ELK4 (Homo sapiens, UniProt P28324-2 1-405); settings: protein: recombinant; tags: N-terminal GST; dsDNA, one strand shown
# T3 sequence: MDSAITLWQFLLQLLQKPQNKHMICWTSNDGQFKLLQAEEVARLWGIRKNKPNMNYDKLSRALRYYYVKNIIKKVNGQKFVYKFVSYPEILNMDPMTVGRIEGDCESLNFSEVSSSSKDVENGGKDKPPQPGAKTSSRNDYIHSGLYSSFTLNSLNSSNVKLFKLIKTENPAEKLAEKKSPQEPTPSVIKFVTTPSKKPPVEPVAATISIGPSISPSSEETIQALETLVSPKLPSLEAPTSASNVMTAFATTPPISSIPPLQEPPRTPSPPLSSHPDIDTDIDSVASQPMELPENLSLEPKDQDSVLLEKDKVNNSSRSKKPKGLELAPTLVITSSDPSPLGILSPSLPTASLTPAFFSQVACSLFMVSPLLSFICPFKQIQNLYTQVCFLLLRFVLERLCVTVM
# Outline: as §1
# ETV2 = target: T4, ETV2 (Homo sapiens, UniProt O00321 1-342); settings: protein: recombinant; tags: N-terminal GST; dsDNA, one strand shown
# T4 sequence: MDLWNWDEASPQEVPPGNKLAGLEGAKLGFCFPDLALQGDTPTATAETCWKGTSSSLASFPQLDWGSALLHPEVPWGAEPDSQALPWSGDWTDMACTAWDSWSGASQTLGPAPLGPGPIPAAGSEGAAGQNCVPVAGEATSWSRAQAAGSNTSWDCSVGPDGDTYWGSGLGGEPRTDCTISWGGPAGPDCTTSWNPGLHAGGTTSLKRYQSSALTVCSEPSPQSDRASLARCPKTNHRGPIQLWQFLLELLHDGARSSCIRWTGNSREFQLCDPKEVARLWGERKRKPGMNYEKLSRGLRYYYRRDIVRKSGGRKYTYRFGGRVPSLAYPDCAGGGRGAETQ
# Outline: as §1
# ELF3 = target: T5, ELF3 (Homo sapiens, UniProt P78545 1-371); settings: protein: recombinant; tags: N-terminal GST; dsDNA, one strand shown
# T5 sequence: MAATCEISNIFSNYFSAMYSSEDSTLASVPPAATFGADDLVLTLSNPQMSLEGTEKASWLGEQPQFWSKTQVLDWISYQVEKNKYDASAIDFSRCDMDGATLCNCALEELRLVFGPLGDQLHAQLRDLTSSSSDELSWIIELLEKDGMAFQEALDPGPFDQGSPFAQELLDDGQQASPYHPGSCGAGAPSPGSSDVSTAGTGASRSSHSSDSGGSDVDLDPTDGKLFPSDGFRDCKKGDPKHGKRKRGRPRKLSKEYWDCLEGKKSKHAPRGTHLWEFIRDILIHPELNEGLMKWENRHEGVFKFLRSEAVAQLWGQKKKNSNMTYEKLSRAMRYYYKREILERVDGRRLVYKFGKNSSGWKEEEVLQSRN
# Outline: as §1
# CRX = CRX (Homo sapiens, UniProt O43186 1-299); settings: protein: recombinant; tags: N-terminal GST; dsDNA, one strand shown
# CRX, sequence (O43186 whole entry): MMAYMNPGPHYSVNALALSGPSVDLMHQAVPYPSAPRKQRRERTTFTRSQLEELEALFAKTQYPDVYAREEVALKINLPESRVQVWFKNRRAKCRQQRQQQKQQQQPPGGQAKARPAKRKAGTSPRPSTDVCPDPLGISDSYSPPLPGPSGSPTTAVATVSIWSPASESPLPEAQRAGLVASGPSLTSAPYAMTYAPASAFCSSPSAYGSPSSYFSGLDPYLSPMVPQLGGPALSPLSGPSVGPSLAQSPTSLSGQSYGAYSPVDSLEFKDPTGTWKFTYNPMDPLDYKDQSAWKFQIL
# Outline: as §1
# ETV1 = ETV1 (Homo sapiens, UniProt P50549 1-477); settings: protein: recombinant; tags: N-terminal GST; dsDNA, one strand shown
# ETV1, sequence (P50549 whole entry): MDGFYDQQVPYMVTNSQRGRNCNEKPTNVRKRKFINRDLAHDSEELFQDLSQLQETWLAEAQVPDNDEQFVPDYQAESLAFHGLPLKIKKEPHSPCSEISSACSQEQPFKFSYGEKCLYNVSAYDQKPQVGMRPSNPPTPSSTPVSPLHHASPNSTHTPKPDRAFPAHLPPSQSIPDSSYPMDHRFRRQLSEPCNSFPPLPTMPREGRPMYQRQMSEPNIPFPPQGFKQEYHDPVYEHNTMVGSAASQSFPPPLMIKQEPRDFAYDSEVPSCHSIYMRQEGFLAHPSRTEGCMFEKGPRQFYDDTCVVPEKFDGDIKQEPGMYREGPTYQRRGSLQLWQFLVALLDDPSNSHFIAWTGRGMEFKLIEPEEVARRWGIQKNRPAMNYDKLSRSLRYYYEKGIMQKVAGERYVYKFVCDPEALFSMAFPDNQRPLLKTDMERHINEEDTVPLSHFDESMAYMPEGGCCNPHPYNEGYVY
# Outline: as §1
sequence,measurement,setting,value
CTGATA,binding signal,FEV,"1.14 fold enrichment (6-mer frequency, TF over GST control)"
same,binding signal,ETV5,"1.18 fold enrichment (6-mer frequency, TF over GST control)"
same,binding signal,HSF1,"1.18 fold enrichment (6-mer frequency, TF over GST control)"
same,binding signal,SPIC,"1.11 fold enrichment (6-mer frequency, TF over GST control)"
same,binding signal,ELF4,"1.19 fold enrichment (6-mer frequency, TF over GST control)"
same,binding signal,ELK4,"1.35 fold enrichment (6-mer frequency, TF over GST control)"
same,binding signal,ETV2,"1.15 fold enrichment (6-mer frequency, TF over GST control)"
same,binding signal,ELF3,"1.13 fold enrichment (6-mer frequency, TF over GST control)"
same,binding signal,CRX,"1.26 fold enrichment (6-mer frequency, TF over GST control)"
same,binding signal,ETV1,"1.13 fold enrichment (6-mer frequency, TF over GST control)"
